# According to PubChem BioAssay:
# Calls of active or inactive are those of the source. Unless noted, no rule for the calls is given here.
# Key:
# [1] = system: XIP peptide (Xip251-270) binding; assay: small-molecule binders of XIP peptide, primary screen, biochemical, small-molecule microarray, fluorescence 635/667 nm, 0.1 µg/mL protein (AID 1182); details: fluorescent protein binding, 635 nm, higher = more signal, called active from +8 up or from −8 down
# [2] = system: XIP peptide (Xip251-270); assay: small-molecule binders of XIP peptide, primary screen, biochemical, small-molecule microarray, fluorescence 635/667 nm, 0.5 µg/mL protein (AID 1183); details: small-molecule microarray binding, fluorescence 635 nm; higher = more signal
# [3] = Plasmodium falciparum growth inhibition, primary screen, strain 3D7, DAPI fluorescence, 100 nL (AID 1184);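 also: parasites grown inside human red blood cells in medium with human serum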; details: P. falciparum 3D7 growth, 3 d, higher = more signal
# [4] = target: Homeobox protein Hox-A13 (Mus musculus) (UniProt Q62424); assay: inhibitors of HoxA13-DNA binding, primary screen, biochemical, fluorescence polarization, labeled oligonucleotide (AID 1185); details: 15 min, higher = more signal, called active from +8 up or from −8 down
# Chain of Homeobox protein Hox-A13 (Mus musculus) (Q62424 whole entry, looked up): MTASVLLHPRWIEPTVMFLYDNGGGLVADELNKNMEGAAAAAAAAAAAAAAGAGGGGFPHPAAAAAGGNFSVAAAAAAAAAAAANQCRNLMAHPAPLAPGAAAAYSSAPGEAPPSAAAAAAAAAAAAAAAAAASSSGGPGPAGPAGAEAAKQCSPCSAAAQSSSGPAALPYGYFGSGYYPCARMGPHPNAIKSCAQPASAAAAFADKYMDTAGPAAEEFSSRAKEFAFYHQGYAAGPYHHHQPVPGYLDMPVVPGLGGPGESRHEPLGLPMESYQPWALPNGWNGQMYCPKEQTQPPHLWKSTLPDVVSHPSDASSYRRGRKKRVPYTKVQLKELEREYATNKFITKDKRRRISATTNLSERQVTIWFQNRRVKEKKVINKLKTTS
# [5] = inhibitors of hydroxyurea-induced Chk1 phosphorylation, primary screen, imaging, HeLa, phospho-Chk1 antibody, percent positive cells (AID 1186); details: hydroxyurea-induced phospho-Chk1 immunofluorescence imaging, higher = more signal
# [6] = inhibitors of hydroxyurea-induced Chk1 phosphorylation, primary screen, imaging, HeLa, phospho-Chk1 nuclear intensity (AID 1187); details: hydroxyurea-induced phospho-Chk1 immunofluorescence imaging, higher = more signal
Compound,composite z-score [1],composite z-score [2],z-score [3],z-score [4],z-score [5],z-score [6]
COC(=O)[C@]1(CCS(=O)(=O)c2ccccc2)N=C(c2ccc(OCCCO)cc2)O[C@@H]1c1ccccc1CN=[N+]=[N-],0.867 (inactive),0.769,-2.2,-0.936 (inactive),-0.375 (inactive),-0.574 (inactive)
NC(=O)NCC#Cc1ccc2c(c1)[C@]1(C(=O)N2)[C@H](C(=O)Nc2nc3ccccc3s2)[C@H]2C(=O)O[C@H](c3ccccc3)[C@H](c3ccccc3)N2[C@@H]1c1ccc(O)cc1,0.207 (inactive),0.6,-0.905,0.916 (inactive),0.118 (inactive),0.194 (inactive)
CCCC[C@@H]1C[C@H]1[C@@H](NC(=O)c1ccccc1)c1ccc(Cl)cc1,-0.778 (inactive),-2.03,-0.385,-3.04 (inactive),0.413 (inactive),-0.524 (inactive)
O=C1C[C@@](C(=O)NCC(F)(F)F)(c2ccc([N+](=O)[O-])cc2)[C@@H](c2ccc(CO)cc2)N1C1CCCCC1,0.925 (inactive),0.871,0.0369,-4.46 (inactive),-0.0554 (inactive),-0.32 (inactive)
NCCCCCNC(=O)[C@@H]1C[C@@H]2C(=O)N[C@@H](CCCCN)C(=O)N2[C@@H]1c1cccc(OCCO)c1,0.824 (inactive),0.793,-0.119,-0.453 (inactive),0.0424 (inactive),-0.0136 (inactive)
CCOC(=O)C[C@H]1[C@H](OC(=O)Cc2ccc3c(c2)OCO3)[C@@H](NC(=O)C2CCCCC2)c2cc(OCCCO)ccc2N1C(=O)c1ccc2ccccc2n1,1.35 (inactive),0.639,-2.04,-3.76 (inactive),0.404 (inactive),-0.0148 (inactive)
NC(=O)N1C(=O)C2C(C1=O)C1C=C(c3ccc(CO)cc3)C2C(C2CC2)N1Cc1sc2ccccc2c1Cl (stereo not drawn),0.703 (inactive),0.726,-2.1,-2.31 (inactive),-0.0244 (inactive),-0.0866 (inactive)
COCCOC(=O)N1C(=O)[C@@]2(c3cc(C#Cc4ccc(OC)cc4)ccc31)[C@H](C(=O)NC[C@H](O)c1ccccc1)[C@H]1C(=O)O[C@H](c3ccccc3)[C@H](c3ccccc3)N1[C@@H]2c1ccc(O)cc1,1.42 (inactive),0.775,-0.754,-1.78 (inactive),-0.045 (inactive),0.126 (inactive)
CCOC(=O)C[C@H]1[C@H](OC(=O)c2ccccc2-c2ccccc2)[C@@H](NC(=O)CC(C)C)c2cc(OCCCO)ccc2N1C(=O)c1ccc2ccccc2n1,2.34 (inactive),0.0366,1.65,-3.94 (inactive),0.222 (inactive),-0.537 (inactive)
C[C@]12C(=O)N(CCCCCCO)[C@@H]3C(=O)N(c4ccc(Cl)cc4)CC=CC31O[C@@H]1/C=C\CCCOC(=O)C12 (stereo partly drawn),-0.295 (inactive),-0.0821,-0.692,-4.68 (inactive),-0.659 (inactive),0.264 (inactive)
O=C1C2C=CC(C(O)c3cc(C(F)(F)F)cc(C(F)(F)F)c3)N(Nc3ccc([N+](=O)[O-])cc3)C2C(=O)N1c1ccccc1 (stereo not drawn),0.131 (inactive),0.802,-0.945,-3.06 (inactive),-0.198 (inactive),-0.331 (inactive)
Cc1ccc(S[C@]2(C(=O)O)CC(=O)N(Cc3ccccc3Cl)[C@@H]2c2ccc(CO)cc2)cc1,0.084 (inactive),-0.0477,-1.34,-2.09 (inactive),-0.181 (inactive),-0.207 (inactive)
CC(C)CCC[C@@H](C)[C@H]1CC[C@@]2(C)C3=C(CC[C@]12C)[C@@]1(C)CC[C@H](OC(=O)c2ccc(Br)cc2)C(C)(C)C1CC3 (stereo partly drawn),-0.349 (inactive),-0.198,0.665,-0.708 (inactive),0.0833 (inactive),0.377 (inactive)
COCCOC(=O)N1C(=O)[C@@]2(c3cc(C#CC4=CCCCC4)ccc31)[C@H](c1ccc(O)cc1)N1[C@H](c3ccccc3)[C@H](c3ccccc3)OC(=O)[C@H]1[C@@H]2C(=O)Nc1nc2ccccc2s1,0.863 (inactive),0.843,-1.32,1.05 (inactive),0.0256 (inactive),0.125 (inactive)
COc1ccc([Si](C)(C)[C@@H]2[C@@H](CCO)O[C@]3(C(=O)N(Cc4cccc(N5C(=O)c6ccccc6Oc6ccccc65)c4)c4ccccc43)[C@H]2C)cc1,0.872 (inactive),0.41,-2.47,-1.49 (inactive),-0.665 (inactive),-0.278 (inactive)
COCCCNC(=O)[C@]1(Cc2ccccc2CN=[N+]=[N-])N=C(c2ccc(OCCCO)cc2)O[C@@H]1c1ccccc1,0.0968 (inactive),0.598,-2.41,-6.44 (inactive),-0.401 (inactive),-0.24 (inactive)
C=CCOC(=O)[C@@H]1[C@H]2C(=O)O[C@H](c3ccccc3)[C@H](c3ccccc3)N2[C@H](c2ccc(OCCOC(=O)[C@H]3C[C@H]4C(=O)N[C@@H](CC(C)C)C(=O)N4[C@H]3c3ccc(O)cc3)cc2)[C@@]12C(=O)Nc1ccc(I)cc12,0.234 (inactive),0.828,-1.79,0.981 (inactive),-0.25 (inactive),-0.115 (inactive)
NC(=O)NCC#Cc1ccc2c(c1)[C@]1(C(=O)N2)[C@H](C(=O)O)[C@H]2C(=O)O[C@H](c3ccccc3)[C@H](c3ccccc3)N2[C@@H]1c1ccccc1OCCO,0.638 (inactive),0.823,0.828,-5.72 (inactive),-0.0005 (inactive),0.287 (inactive)
O=C1C[C@]2(c3ccc([N+](=O)[O-])cc3)C(=O)N(Cc3ccccc3)c3cc(CO)ccc3[C@H]2N1CC12CC3CC(CC(C3)C1)C2,0.0547 (inactive),-1.46,-0.734,-1.07 (inactive),0.0585 (inactive),-0.785 (inactive)
CCCNC(=O)[C@@]1(c2ccc([N+](=O)[O-])cc2)CC(=O)N(C2CCCCC2)[C@@H]1c1ccc(CO)cc1I,0.423 (inactive),0.845,-1.66,-5.34 (inactive),-0.0439 (inactive),0.329 (inactive)
COCCOC(=O)N1C(=O)[C@@]2(c3cc(C#CC4=CCCCC4)ccc31)[C@H](C(=O)N1CCN(c3ncccn3)CC1)[C@H]1C(=O)O[C@H](c3ccccc3)[C@H](c3ccccc3)N1[C@@H]2c1ccc(O)cc1,0.481 (inactive),0.685,-1.29,0.446 (inactive),0.247 (inactive),0.0658 (inactive)
COc1ccc(C#Cc2ccc3c(c2)[C@]2(C(=O)N3)[C@H](C(=O)N3CCc4cc(OC)c(OC)cc4C3)[C@H]3C(=O)O[C@H](c4ccccc4)[C@H](c4ccccc4)N3[C@@H]2c2ccc(O)cc2)cc1,0.786 (inactive),0.578,-1.48,-1.05 (inactive),-0.24 (inactive),-0.218 (inactive)

Compound,composite z-score [1],composite z-score [2],z-score [3],z-score [4],z-score [5],z-score [6]
CC(C)C(=C=CC[C@H](O)c1ccc(OCCO)cc1)C[C@H](O)c1cc(Cl)cc(Cl)c1O,0.263 (inactive),0.746,-2.74,-1.35 (inactive),-0.289 (inactive),0.18 (inactive)
COc1ccc([Si](C)(C)[C@H]2[C@H](CCn3cc([C@H](O)c4ccccc4)nn3)O[C@@]3(C(=O)N(Cc4ccc(N5CCC5=O)cc4)c4ccccc43)[C@@H]2C)cc1,0.588 (inactive),0.576,-1.87,-2.79 (inactive),-0.162 (inactive),-0.628 (inactive)
COc1c(C)cc(-c2cc3c(c(-c4ccccc4)n2)[Si](C(C)C)(C(C)C)OC3)cc1C,0.518 (inactive),-0.479,-1.03,-0.238 (inactive),-0.645 (inactive),-0.268 (inactive)
O=C(NC1CC1)[C@@H]1c2ccccc2C(=O)N(Cc2ccccc2)[C@H]1c1ccc(CO)cc1,1.38 (inactive),0.752,-1.55,-2.86 (inactive),-0.556 (inactive),-0.679 (inactive)
NCCCCCCNC(=O)[C@@H]1C[C@@H]2C(=O)N3CCC[C@H]3C(=O)N2[C@@H]1c1ccc(O)cc1,-0.386 (inactive),0.664,1.42,-2.07 (inactive),0.683 (inactive),0.289 (inactive)
COC(=O)[C@@]1(Cc2ccc(OC)cc2)[C@H]2c3cc(C(=O)N(C)C)n(CCc4c[nH]c5ccc(O)cc45)c3C[C@H]2CN1C(=O)c1ccccc1,0.545 (inactive),0.657,-1.73,-1.44 (inactive),0.453 (inactive),-0.541 (inactive)
[N-]=[N+]=NCc1ccccc1C[C@@]1(C(=O)N2CCCCC2)N=C(c2ccc(OCCCO)cc2)O[C@@H]1c1ccccc1N=[N+]=[N-],1.25 (inactive),0.386,-2.24,-1.84 (inactive),-0.298 (inactive),0.246 (inactive)
C=CCNC(=O)[C@@H]1[C@H]2C(=O)O[C@H](c3ccccc3)[C@H](c3ccccc3)N2[C@H](c2ccccc2OCCO)[C@@]12C(=O)N(C(=O)OCCOC)c1ccc(C#CC3=CCCCC3)cc12,0.0103 (inactive),0.769,-2.08,1.31 (inactive),-0.136 (inactive),-0.103 (inactive)
COc1ccc(NN2C(C(O)c3ccccn3)C=CC3C(=O)N(C4CCCCC4)C(=O)C32)cc1 (stereo not drawn),-0.136 (inactive),0.913,-0.408,-4.39 (inactive),-0.773 (inactive),-0.488 (inactive)
[N-]=[N+]=NCc1ccccc1C[C@@]1(C(=O)NCCN2CCOCC2)N=C(c2ccc(OCCCO)cc2)O[C@@H]1c1ccccc1N=[N+]=[N-],1.51 (inactive),0.767,-2.75,-2.44 (inactive),-0.402 (inactive),-0.753 (inactive)
CCC[C@@H]1C[C@@]1(CCC)[C@@H](NP(=O)(c1ccccc1)c1ccccc1)c1ccc(Cl)cc1,0.337 (inactive),-0.53,-0.908,-1.08 (inactive),0.946 (inactive),0.551 (inactive)
COC(=O)[C@@]1(Cc2ccccc2)[C@H]2c3cc(C(=O)N4CCCC4)n(C[C@H](O)CO)c3C[C@H]2CN1C(=O)c1ccccc1,0.484 (inactive),-0.487,-1.02,-5.19 (inactive),0.905 (inactive),0.777 (inactive)
Cc1ccc(F)cc1S(=O)(=O)N[C@@H]1CCN(Cc2ccc(Oc3ccccc3)cc2)C1,0.401 (inactive),-0.0723,-0.954,-5.64 (inactive),0.659 (inactive),0.735 (inactive)
CCOc1cc(C(O)C2C=CC3C(=O)N(C4CCCCC4)C(=O)C3N2Nc2ccc(OC)cc2)ccc1O (stereo not drawn),0.0699 (inactive),0.486,-0.165,-3.99 (inactive),-0.509 (inactive),-0.813 (inactive)
C=CCN1C(=O)[C@@]2(O[C@@H](CCn3cc([C@H](O)c4ccccc4)nn3)[C@H]([Si](C)(C)c3ccc(OC)cc3)[C@H]2C)c2ccccc21,-0.0466 (inactive),0.857,-0.99,-5.69 (inactive),-0.763 (inactive),-1.51 (inactive)
C=C(CCCC)/C(=C/C[C@@H](OC(=O)c1ccncc1)c1cccc(OCCO)c1)c1cnc2ccccc2c1,0.389 (inactive),0.405,-3.03,-3.72 (inactive),-0.403 (inactive),-0.342 (inactive)
C=C[C@@H](COC(C)=O)NS(=O)(=O)c1ccc(Br)cc1,0.0525 (inactive),0.113,0.4,0.34 (inactive),-0.249 (inactive),-0.227 (inactive)
C=CCOC(=O)[C@H]1[C@@H]2C(=O)O[C@@H](c3ccccc3)[C@@H](c3ccccc3)N2[C@@H](c2ccc(OCCOC(=O)[C@H]3C[C@H]4C(=O)N[C@@H](Cc5ccccc5)C(=O)N4[C@H]3c3cccc(OCCO)c3)cc2)[C@]12C(=O)Nc1ccc(I)cc12,0.893 (inactive),0.464,-1.65,0.643 (inactive),0.27 (inactive),-0.0401 (inactive)
C=CCC(OC(C)=O)[C@@H]1[C@@H](N(Cc2cc3ccccc3o2)C(=O)c2ccc(C)cc2)c2cc(OCCCO)ccc2N1C(=O)Cc1ccc2ccccc2c1 (stereo partly drawn),-0.303 (inactive),-0.419,-0.429,-1.45 (inactive),0.0151 (inactive),0.0749 (inactive)
C=CCOC(=O)[C@@H]1[C@H]2C(=O)O[C@H](c3ccccc3)[C@H](c3ccccc3)N2[C@H](c2ccc(OCCOC(=O)[C@H]3C[C@H]4C(=O)N[C@@H](CCCCN(C)C)C(=O)N4[C@H]3c3cccc(OCCO)c3)cc2)[C@@]12C(=O)Nc1ccc(I)cc12,1.78 (inactive),0.817,-1.65,-0.599 (inactive),-0.426 (inactive),-0.588 (inactive)
CC[C@@H]1[C@H]2C3C(=O)N(CC)C(=O)C3CC(=O)[C@H]2[C@H](c2ccc(C)cc2)N1S(=O)(=O)c1ccc(C)cc1 (stereo partly drawn),0.117 (inactive),0.643,-0.915,-4.84 (inactive),0.2 (inactive),-0.264 (inactive)
